Results published in PubChem BioAssay (NCI).
This is part of a sample that, as a whole, favours compounds with a hit. Of some 83,000 tested, about 20% had one in any assay.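 Step 1: grow cells in 96-well plates. Step 2: add test compound at a single concentration. Step 3: incubate 48 h. Step 4: record percent growth.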 Values without a mark were called inactive. Active and inactive are the calls of the source. The calls were made as follows: active = growth percent below 10; inactive = the rest.

Assays:
Assay in all cases: NCI-60 one-dose screen, 48 h (100 = growth as untreated, 0 = no growth, -100 = all killed)
Details in all cases: 10 µM unless noted
[1] = system: SR leukemia
[2] = system: RPMI-8226 leukemia
[3] = system: OVCAR-8 ovarian
[4] = system: OVCAR-5 ovarian
[5] = system: OVCAR-4 ovarian
[6] = system: SK-OV-3 ovarian
[7] = system: IGROV1 ovarian
[8] = system: OVCAR-3 ovarian
[9] = system: HS 578T breast
[10] = system: NCI/ADR-RES ovarian

Compound	growth [1]	growth [2]	growth [3]	growth [4]	growth [5]	growth [6]	growth [7]	growth [8]	growth [9]	growth [10]
C=C1C(=O)O[C@H]2[C@H]1CC/C(COC(=O)NCc1ccc(Cn3c(=O)sn(-c4ccc(OC)cc4)c3=O)cc1)=C\CC[C@@]1(C)O[C@@H]21	27.3%	-3.82% (active)	75.8%	83.6%	35.7%	105%	46.7%	-27.1% (active)	90.7%	95.8%
CCOC(=O)C(=Cc1cccc(C#N)c1)C(=O)OCC	7.73% (active)	15.1%	71.6%	60.1%	88.2%	91.3%	59.8%	61.2%	93.9%	47.6%
CCCCCCCC/C=C\CCCCCCCCOc1ccccc1CC(=O)NCC[N+]1(C)CCCCC1	-5.14% (active)	19.7%	60.5%	66.2%	34.1%	85.2%	16.5%	41.3%	77.2%	99.3%
CN1CCN(c2ccc(NC(=O)c3cncnc3Nc3ccc4c(ccn4Cc4cccc(F)c4)c3)cc2)CC1	10.9%	46.1%	34.9%	65.5%	66.2%	97.4%	77.1%	80.8%	68.3%	75.8%
Cn1cc(-c2ccc3cc(-c4ccc(CC(=O)Nc5cc(C(C)(C)C)on5)cc4)cnc3c2)cn1	3.71% (active)	19.6%	20.4%	56.7%	-21.9% (active)	5.31% (active)	3.11% (active)	48.9%	9.69% (active)	33.1%
N=c1c2c(=N)n3c(nc2nc2n1-c1ccccc1Sc1ccccc1-2)sc1cc(Cl)ccc13	25.9%	14.5%	26.5%	92.2%	8.65% (active)	49.6%	38.7%	7.88% (active)	32%	30.1%
CCCCCCC(=O)Nc1ncc(Cc2ccc(C)cc2)s1	20.4%	40.1%	45.5%	58.1%	50.1%	31.8%	44.2%	8.65% (active)	21.7%	29%
CCOC(=O)CSc1nc2sc3c(c2c(=O)n1-c1ccc([N+](=O)[O-])cc1)CCCCC3	76.7%	91.6%	58.4%	72.2%	31%	68.3%	68.7%	51.8%	39.7%	84.3%
O=C1NC(=O)c2c1c1c3ccccc3[nH]c1c1oc3ccc(F)cc3c21	31.5%	74.5%	91.6%	84.1%	57.8%	84%	21.1%	83.1%	82.2%	79.1%
Fc1ccc2c(c1)c(-c1nc(-c3c[nH]c4ncccc34)cs1)cn2CCCN1CCOCC1	12.1%	36.6%	59.7%	82.3%	56.2%	81.6%	38.6%	59.8%	38.3%	59.2%
CCCCCCCC/C=C\CCCCCCCCOc1ccc(CC(=O)NCC[N+](C)(C)C)cc1	62.4%	40.9%	54.8%	27.5%	72.2%	93.6%	6.27% (active)	83.3%	76.7%	94.4%
CC1(C)CC2=C3C=C[C@@H]4[C@@]5(C)CC[C@H](O)C(C)(C)[C@@H]5CC[C@@]4(C)[C@]3(C)CC[C@@]2(C(=O)O)CC1=O	50.5%	4.49% (active)	62.6%	99.5%	38%	75.9%	35.3%	22.2%	73%	61.2%
O=C1/C(=C/c2ccc(Br)cc2)COc2ccc(O)c(O)c21	6.26% (active)	-33.5% (active)	6.31% (active)	-59.8% (active)	15.6%	58.8%	-45.7% (active)	-91.5% (active)	11.9%	3.52% (active)
O=C1CCCc2nc3sc4c(=O)n(-c5ccccc5Cl)nnc4c3cc21	87.8%	87.6%	92.2%	100%	105%	107%	99.9%	114%	99%	103%
Cc1ccc(S(=O)(=O)n2cc(C3C(Cl)C(=O)N3c3ccc(N4CCOCC4=O)cc3)c3ccccc32)cc1 (stereo not given)	24.6%	21.6%	55.5%	78.5%	52.4%	93.9%	72.6%	30.4%	41.8%	32.6%
CN(C)c1ccc(-c2cc(-c3ccc(Nc4nc(Nc5ccc(Cl)cc5)nc(Nc5ccc(Cl)cc5)n4)cc3)nc(N)c2C#N)cc1	40.6%	-27.1% (active)	68%	87.1%	88.5%	102%	55%	88.3%	82.5%	78%
CCCCCCCCCCCCCCCCOC(=O)c1c(C)[nH]c(/C=C2\N=C(c3ccc[nH]3)C=C2OC)c1C	68.2%	-2.3% (active)	15.3%	78.4%	72.2%	70.4%	35.6%	47.6%	65.9%	26.6%
O=C1Nc2ccc(F)cc2/C1=N/c1nnc(Sc2ccccc2)s1	61%	55.7%	89.7%	113%	95%	97.1%	80.2%	97.3%	94.4%	85.3%
C#Cc1cccc(Nc2nc3ccc([N+](=O)[O-])cc3nc2Nc2cccc(C#C)c2)c1	-22.1% (active)	-21.7% (active)	-23.3% (active)	-17.6% (active)	-43.7% (active)	-84.9% (active)	-29% (active)	-67.4% (active)	-19.1% (active)	-9.97% (active)
Cn1cc(-c2nonc2-c2c[nH]c3ccccc23)c2ccccc21	11.6%	8.96% (active)	16%	25.9%	30.5%	18.9%	24.4%	-17.7% (active)	6.76% (active)	5.05% (active)
COc1ccc2c(c1)c(-c1cc(-c3cn(C)c4ccc(OC)cc34)on1)cn2C	104%	84.6%	97.5%	78.5%	112%	93.3%	87.4%	107%	90.3%	95.4%
Cc1ccc(-c2nc(C(Cl)Cl)nc3cc(C)nn23)cc1	9.7% (active)	33.4%	14.7%	2.16% (active)	-21.5% (active)	-12.7% (active)	6.31% (active)	-24.3% (active)	-11.4% (active)	6.39% (active)
C#CCn1cnc2c(Nc3cccc(NC(=O)CCl)c3)ncnc21	9.78% (active)	10.4%	50%	43.7%	26.9%	49.6%	7.54% (active)	31.6%	50%	49.1%
C=CCCC(=O)N1C=CC(=O)[C@H](O)[C@@H]1/C=C/c1ccccc1	43.8% [100 µM]	54.2% [100 µM]	37% [100 µM]	62.2% [100 µM]	55.4% [100 µM]	39.2% [100 µM]	51% [100 µM]	30.3% [100 µM]	87.6% [100 µM]	19.8% [100 µM]
COc1ccc(Cn2cc(C(=O)N=Nc3c(O)[nH]c4c(Cl)cccc34)nn2)cc1	80.3%	106%	97.4%	123%	104%	113%	103%	113%	97.5%	105%
Nc1ncnc2c1c(-c1ccc(Oc3ccccc3)cc1)nn2CC1SSCC1O (stereo not given)	-16.2% (active)	38%	67.7%	81.4%	67.4%	44.3%	15.6%	11.9%	66.7%	77.5%
Cc1nc2sc(C(=O)Nc3ccccc3)c(N)c2cc1C(=O)/C=C/c1ccccc1	11.7%	-33.9% (active)	-1.16% (active)	16.6%	4.43% (active)	35.4%	-7.01% (active)	-47.5% (active)	12%	-10.7% (active)
